From PubChem BioAssay (NCATS)
Results filed as inconclusive are left out. Where a call stands in place of a potency, no number is given. The source made the active and inactive calls. Calls come from the whole dose curve; as a rule, active = well fitted curve in the direction sought with a large enough effect; inconclusive = small, poorly fitted or top-dose-only effect, or another doubt; inactive = no such curve, though single readings can be large; an effect the other way counts as inactive or inconclusive.

biological target: Luciferin 4-monooxygenase (Photinus pyralis) (UniProt P08659); assay: Biochemical firefly luciferase enzyme assay for NPC (AID 624030);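 note: purified P. pyralis luciferase at 10 nM with luciferin and ATP substrate; nearly all actives have a fitted effect of over 70% in size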; conditions: purified P. pyralis luciferase, luminescence, 5 min; series mostly up to 58.6 µM
Summary of the method: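 Direct inhibition of firefly luciferase enzyme (10 nM final, 50 mM Tris Acetate) assessed by luminescence within 5 minutes. Percent activity scaled between DMSO and PTC124 positive control, with concentration-effect curves classified by fit quality and response.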

Chain of Luciferin 4-monooxygenase (Photinus pyralis) (P08659 whole entry, looked up): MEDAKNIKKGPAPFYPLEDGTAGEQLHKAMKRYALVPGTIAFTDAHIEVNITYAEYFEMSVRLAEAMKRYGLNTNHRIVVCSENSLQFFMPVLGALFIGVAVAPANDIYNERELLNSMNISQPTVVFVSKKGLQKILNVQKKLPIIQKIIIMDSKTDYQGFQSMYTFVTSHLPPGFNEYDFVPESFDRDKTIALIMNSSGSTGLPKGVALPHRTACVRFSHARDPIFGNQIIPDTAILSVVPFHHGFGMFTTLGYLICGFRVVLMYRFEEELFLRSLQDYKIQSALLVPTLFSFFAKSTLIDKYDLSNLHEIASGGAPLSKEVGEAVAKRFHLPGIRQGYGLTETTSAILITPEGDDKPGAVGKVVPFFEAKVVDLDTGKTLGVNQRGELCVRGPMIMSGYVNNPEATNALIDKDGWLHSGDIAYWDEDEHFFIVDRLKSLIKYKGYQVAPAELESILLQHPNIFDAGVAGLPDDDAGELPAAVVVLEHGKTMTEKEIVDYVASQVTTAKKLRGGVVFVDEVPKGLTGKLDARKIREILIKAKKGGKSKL

Which Potency does the source give for `CN1C[C@@H](NS(=O)(=O)N(C)C)C[C@@H]2c3cccc4c3c(cn4C)C[C@H]21` here?
Its Potency is “inactive”.

Which Potency does the source give for `O=C(O)c1nn(Cc2ccc(Cl)cc2Cl)c2ccccc12` here?
The Potency was “inactive”.

For `C[C@]12CC[C@H]3[C@@H](CC=C4C[C@@H](O)CC[C@@]43C)[C@@H]1CC[C@@H]2O`, which Potency is on record?
The Potency was “inactive”.

With `C[C@]12C=CC(=O)C=C1CC[C@@H]1[C@@H]2CC[C@@]2(C)[C@H]1CC[C@]2(C)O` as the compound, how does the Potency read?
The Potency was “inactive”.

For `CNC(=O)NC(O)C(Cl)(Cl)Cl` (stereo unspecified), which Potency is on record?
Its Potency is “inactive”.

For `NC(=O)CN1CCCC1=O`, which Potency is on record?
The Potency was “inactive”.

For `C[C@]12Cc3nonc3C[C@@H]1CC[C@@H]1[C@@H]2CC[C@@]2(C)[C@H]1CC[C@]2(C)O`, which Potency is on record?
The Potency was “inactive”.

With `OC(c1ccccc1)(c1ccccc1)C1CCNCC1` as the compound, how does the Potency read?
The Potency was “inactive”.

Which Potency does the source give for `CC(C)NCC(O)c1ccc(N)c(C#N)c1` (stereo unspecified) here?
The Potency was “inactive”.

For `O=C(CCCN1CCC(n2c(=O)[nH]c3ccccc32)CC1)c1ccc(F)cc1`, which Potency is on record?
Its Potency is “inactive”.

For `Clc1ccc(CO/N=C(\Cn2ccnc2)c2ccc(Cl)cc2Cl)c(Cl)c1`, which Potency is on record?
Its Potency is “inactive”.

For `NC(=O)OCCCc1ccccc1`, which Potency is on record?
The Potency was “inactive”.

For `CCC1(CC)C(=O)NC(=O)NC1=O`, which Potency is on record?
Its Potency is “inactive”.

For `CN1C(=O)CN=C(c2ccccc2)c2cc([N+](=O)[O-])ccc21`, which Potency is on record?
Its Potency is “inactive”.

For `CC(Cc1ccccc1)NCc1ccccc1Cl` (stereo unspecified), which Potency is on record?
The Potency was “inactive”.

Which Potency does the source give for `CN1CCc2cc(Cl)c(O)cc2[C@H]2c3ccccc3CC[C@@H]21` here?
Its Potency is “inactive”.

test system: not listed separately; assay: S16 Schwann cell viability assay (CellTiter-Glo assay) (AID 624031); conditions: S16 rat Schwann cells viability, 24 h; series mostly up to 57.5 µM; note: nearly all actives have a fitted effect of over 70% in size; note: potency is the fitted concentration of half-maximal effect
Summary of the method: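 Rat S16 Schwann cells without reporter constructs received compound or DMSO for 24 h at 37 °C under 5% CO2. Cellular ATP was then quantified by CellTiter-Glo luminescence, with vehicle wells defined as 0% activity and cell-free wells as reference.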

Which Potency does the source give for `O=C(O)c1nn(Cc2ccc(Cl)cc2Cl)c2ccccc12` here?
The Potency was “inactive”.

With `O=C1NCN(c2ccccc2)C12CCN(CCCC(c1ccc(F)cc1)c1ccc(F)cc1)CC2` as the compound, how does the Potency read?
Its Potency is 22.8 µM (active).

With `C[C@]12C=CC(=O)C=C1CC[C@@H]1[C@@H]2CC[C@@]2(C)[C@H]1CC[C@]2(C)O` as the compound, how does the Potency read?
Its Potency is “inactive”.

With `CNC(=O)NC(O)C(Cl)(Cl)Cl` (stereo unspecified) as the compound, how does the Potency read?
Its Potency is “inactive”.

With `NC(=O)CN1CCCC1=O` as the compound, how does the Potency read?
Its Potency is “inactive”.

Which Potency does the source give for `OC(c1ccccc1)(c1ccccc1)C1CCNCC1` here?
The Potency was “inactive”.

Which Potency does the source give for `CC(C)NCC(O)c1ccc(N)c(C#N)c1` (stereo unspecified) here?
The Potency was “inactive”.

With `O=C(CCCN1CCC(n2c(=O)[nH]c3ccccc32)CC1)c1ccc(F)cc1` as the compound, how does the Potency read?
The Potency was “inactive”.

Which Potency does the source give for `Clc1ccc(CO/N=C(\Cn2ccnc2)c2ccc(Cl)cc2Cl)c(Cl)c1` here?
Its Potency is “inactive”.

With `NC(=O)OCCCc1ccccc1` as the compound, how does the Potency read?
Its Potency is “inactive”.

Which Potency does the source give for `CCC1(CC)C(=O)NC(=O)NC1=O` here?
The Potency was “inactive”.

Which Potency does the source give for `CN1C(=O)CN=C(c2ccccc2)c2cc([N+](=O)[O-])ccc21` here?
The Potency was “inactive”.

For `CC(Cc1ccccc1)NCc1ccccc1Cl` (stereo unspecified), which Potency is on record?
The Potency was “inactive”.

test system: not listed separately; assay: S16 Schwann cell PMP22 intronic element firefly luciferase assay (AID 624032); conditions: S16 rat Schwann cells, PMP22 element FLuc, 24 h; series mostly up to 57.5 µM; note: nearly all actives have a fitted effect of over 30% in size; note: potency is the fitted concentration of half-maximal effect
Summary of the method: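 Luciferase reporter of PMP22 intronic-element expression in stably transfected S16 rat Schwann cells, read by ONE-Glo luminescence after 24 h compound exposure at 37 C. Activity scaled between DMSO (0%) and positive-control PTC124; concentration-effect curves quality-classified.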

For `CN1C[C@@H](NS(=O)(=O)N(C)C)C[C@@H]2c3cccc4c3c(cn4C)C[C@H]21`, which Potency is on record?
Its Potency is “inactive”.

Which Potency does the source give for `O=C(O)c1nn(Cc2ccc(Cl)cc2Cl)c2ccccc12` here?
The Potency was “inactive”.

Which Potency does the source give for `O=C(O)c1ccc(OCCCOc2ccc(C(=O)O)cc2)cc1` here?
Its Potency is “inactive”.

For `C[C@]12CC[C@H]3[C@@H](CC=C4C[C@@H](O)CC[C@@]43C)[C@@H]1CC[C@@H]2O`, which Potency is on record?
The Potency was “inactive”.

For `C[C@]12C=CC(=O)C=C1CC[C@@H]1[C@@H]2CC[C@@]2(C)[C@H]1CC[C@]2(C)O`, which Potency is on record?
The Potency was “inactive”.

For `COC(=O)C1=C(C)NC(C)=C(C(=O)OC)C1c1ccccc1[N+](=O)[O-]`, which Potency is on record?
Its Potency is 18.1 µM (active).

With `O=c1cc(CO)occ1O` as the compound, how does the Potency read?
Its Potency is 16.1 µM (active).

With `O=C(Oc1cccc2cccnc12)c1ccccc1` as the compound, how does the Potency read?
Its Potency is 9.07 µM (active).

With `CNC(=O)NC(O)C(Cl)(Cl)Cl` (stereo unspecified) as the compound, how does the Potency read?
The Potency was “inactive”.

With `CC1CCc2cc(F)cc3c(=O)c(C(=O)O)cn1c23` (stereo unspecified) as the compound, how does the Potency read?
Its Potency is “inactive”.

Which Potency does the source give for `NC(=O)NNc1ccccc1` here?
The Potency was “inactive”.

Which Potency does the source give for `CCCCCCCCCCCCCCCC[n+]1ccccc1` here?
The Potency was 10.2 µM (active).

Which Potency does the source give for `CCCCCCCCCCCCOCCOCCOCCOCCOCCOCCOCCOCCOCCO` here?
The Potency was 18.1 µM (active).

For `CN1CCN(c2cc3c(nn2)Oc2ccccc2N3C)CC1`, which Potency is on record?
Its Potency is “inactive”.

With `NC(=O)CN1CCCC1=O` as the compound, how does the Potency read?
The Potency was “inactive”.

Which Potency does the source give for `C[C@]12Cc3nonc3C[C@@H]1CC[C@@H]1[C@@H]2CC[C@@]2(C)[C@H]1CC[C@]2(C)O` here?
The Potency was 14.4 µM (active).

With `CN(C)C(=S)SC(=S)N(C)C` as the compound, how does the Potency read?
Its Potency is 2.87 µM (active).

With `OC(c1ccccc1)(c1ccccc1)C1CCNCC1` as the compound, how does the Potency read?
The Potency was “inactive”.

With `CN1C[C@H](C(=O)N[C@]2(C)O[C@@]3(O)[C@@H]4CCCN4C(=O)[C@H](Cc4ccccc4)N3C2=O)C[C@@H]2c3cccc4[nH]cc(c34)C[C@H]21` as the compound, how does the Potency read?
The Potency was 25.6 µM (active).

With `CC(C)NCC(O)c1ccc(N)c(C#N)c1` (stereo unspecified) as the compound, how does the Potency read?
Its Potency is “inactive”.

For `CC(C)(C)C(=O)C(Oc1ccc(Cl)cc1)n1ccnc1` (stereo unspecified), which Potency is on record?
The Potency was 2.03 µM (active).

With `O=C(CCCN1CCC(n2c(=O)[nH]c3ccccc32)CC1)c1ccc(F)cc1` as the compound, how does the Potency read?
Its Potency is “inactive”.

Which Potency does the source give for `Clc1ccc(CO/N=C(\Cn2ccnc2)c2ccc(Cl)cc2Cl)c(Cl)c1` here?
Its Potency is 32.2 µM (active).

Which Potency does the source give for `NC(=O)OCCCc1ccccc1` here?
Its Potency is “inactive”.

For `CCC1(CC)C(=O)NC(=O)NC1=O`, which Potency is on record?
Its Potency is “inactive”.

Which Potency does the source give for `Cc1cccc(C)c1NC(=O)CN1CCCC1` here?
Its Potency is 8.09 µM (active).

For `CN1C(=O)CN=C(c2ccccc2)c2cc([N+](=O)[O-])ccc21`, which Potency is on record?
Its Potency is “inactive”.

For `Clc1ccc2c(c1)CCc1cccnc1C2=C1CCNCC1`, which Potency is on record?
The Potency was 28.7 µM (active).

For `COc1cc(C(=S)N2CCOCC2)ccc1O`, which Potency is on record?
Its Potency is 5.1 µM (active).

With `NC(N)=NN=C(/C=C/c1ccc([N+](=O)[O-])o1)/C=C/c1ccc([N+](=O)[O-])o1` as the compound, how does the Potency read?
The Potency was 7.21 µM (active).

With `CC(Cc1ccccc1)NCc1ccccc1Cl` (stereo unspecified) as the compound, how does the Potency read?
The Potency was “inactive”.

Which Potency does the source give for `CN1CCc2cc(Cl)c(O)cc2[C@H]2c3ccccc3CC[C@@H]21` here?
The Potency was “inactive”.
